In ChEMBL document CHEMBL1157539, “Thousands of chemical starting points for antimalarial lead identification” (Nature, 2010):

Each compound was assayed on Plasmodium falciparum (assay: GSK_TCMDC: Inhibition of Plasmodium falciparum 3D7 in whole red blood cells, using parasite LDH activity as an index of growth. Test compounds present at 2uM).
Format: functional

Row | Compound | Inhibition [%]
1 | CCC[C@@H]([C@@H](CC1CCCCC1)C(=O)N[C@H](C(=O)Nc1nccs1)C(C)(C)SCCNC(=O)OCC)N(O)C=O | 99
2 | COc1ccc(C2=C(Nc3ccc4oc5ccccc5c4c3)c3ccccc3C2=O)cc1 | 93
3 | CN(C)CCNCc1ccc(-c2ccc3c(Nc4ccc(Cl)cc4F)ccnc3c2)o1 | 99
4 | CN1CCCN(Cc2ccc(-c3cccc(NC(=O)c4ccc(C#N)cc4)c3)cc2)CC1.O=C(O)C(F)(F)F | 100

Each compound was assayed on Plasmodium falciparum (assay: GSK_TCMDC: Inhibition of Plasmodium falciparum Dd2 in whole red blood cells, using parasite LDH activity as an index of growth. Test compounds present at 2uM).
Format: functional

Row | Compound | Inhibition [%]
5 | O=C(/C=C/c1ccc(Cl)c(Cl)c1)N1CCN(C(=O)Nc2ccc(F)c(Cl)c2)CC1 | 87
6 | Cl.NC1=NC(c2ccccc2)N(OCc2ccccc2)C(N)=N1 (centres undefined) | 21
7 | Cl.Oc1cc(-c2nc(-c3ccccc3)[nH]c2-c2ccncc2)ccc1Cl | 91
8 | Nc1ncc(-c2cccc(F)c2)cc1-c1nc2cc(F)ccc2[nH]1.O=C(O)C(F)(F)F | 88
9 | Oc1ccccc1CN1CCC2(CCCN(Cc3ccccc3F)C2)C1 (centres undefined) | 83
10 | COc1ccc(CON2C(=N)N=C(N)NC2(C)C)cc1OC.Cl | 97
11 | N#Cc1cccc(COC(=O)C2=C(COc3ccccc3Cl)NC(=O)NC2c2c[nH]c3cnccc23)c1 (centres undefined) | 0
12 | CCC(C)NS(=O)(=O)c1ccc2nc(Nc3ccc(C)cc3)n(C3CCCCC3)c2c1 (centres undefined) | 97
13 | O=C(Nc1ccc(N2CCCN(Cc3cccc(F)c3)CC2)cc1)c1cccs1.O=C(O)C(F)(F)F | 96
14 | CCNc1cc(C)nc(Nc2ccc(C)cc2)n1 | 85
15 | COC(=O)c1ccc2nc(-c3ccc(C(=O)NC4CCN(Cc5ccccc5)CC4)s3)[nH]c2c1 | 71
16 | Cc1ccc(CN2CCN(c3cc4c(cc3Cl)CCN4C(=O)Cc3ccc(Cl)c(NC(=O)Nc4cccc(C#N)c4)c3)CC2)cc1 | 29
17 | CCCC(C)N(Cc1ccc(C(C)(C)C)cc1)C(=O)c1ccc(OC)cc1 (centres undefined) | 98
18 | CC(C)(C)c1ccc(C(=O)Nc2cccc(Nc3c(C(=O)NCc4cccc(C(F)(F)F)c4)cnc4c(O)cccc34)c2)cc1.O=C(O)C(F)(F)F | 79
19 | COc1ccc(CCN(C)CCOc2ccc(NC(=O)c3cc(SC)cc4c(=O)c5ccccc5[nH]c34)cc2)cc1OC | 44
20 | N#Cc1cccc(NC(=O)Nc2cccc(OC3CCN(Cc4ccccc4)CC3)c2)c1.O=C(O)C(F)(F)F | 48
21 | CNC(=O)c1cnc(Nc2ccc(N3CCN(C)CC3)cc2)nc1Nc1cccc(OC)c1.O=C(O)C(F)(F)F | 100
22 | Cc1csc(-c2nc(NCCc3c(C)noc3C)ncc2-c2ccsc2)n1 | 82
23 | Cc1ccc(CNC(=O)[C@H](CCCN)Nc2cc(C)nc(Nc3ccccc3)n2)cc1.O=C(O)C(F)(F)F | 0
24 | CCN(CC)CCN(Cc1ccc(-c2ccc(C(F)(F)F)cc2)cc1)C(=O)Cn1c(SCc2ccc(F)c(F)c2F)nc(=O)c2c1CCC2.O=C(O)C(O)C(O)C(=O)O | 96

Row | Compound | Inhibition [%]
25 | COc1ccc(NC(=O)/C=C/c2ccccc2Cl)cc1OCCN1CCC(N2CCN(C)CC2)CC1 | 49
26 | Fc1ccc2[nH]c(-c3cccc(-c4ccc(CN5CCN(CCN6CCOCC6)CC5)cc4)c3)nc2c1.O=C(O)C(F)(F)F | 100
27 | O=C(NCC1CCC(CNCCCc2ccccc2)CC1)Nc1ccc(Cl)c(Cl)c1 (centres undefined) | 2
28 | O=C(Nc1ccc(-c2csc(-c3nc4ccccc4[nH]3)c2)cc1)Nc1ccsc1 | 17
29 | COc1cccc(COCC(O)CN(CCc2ccccn2)C(=O)c2ccccc2F)c1 (centres undefined) | 30
30 | CN1CCC(Oc2cc(NC(=O)Nc3ccc(-c4ccncc4)c(Cl)c3)ccc2Cl)CC1 | 100
31 | Oc1ccc(CCNc2nc(NCc3ccccc3-c3ccc(C(F)(F)F)cc3)nc(N3CCNCC3)n2)cc1 | 53
32 | O=C(/C=C/c1ccc(Cl)c(Cl)c1)NCCCCCN1CCC(NC(=O)c2ccc3ccccc3c2)CC1 | 20
33 | Cc1ccc(Nc2ccnc(Nc3ccc(C)c(F)c3)n2)cc1O.Cl | 27
34 | COc1ccc(CCn2c(=N)c(C(=O)NCc3ccccc3)cc3c(=O)n4cccc(C)c4nc32)cc1 | 37
35 | CN(c1ccc2c(c1)nc(NCc1ccccc1)n2C)c1ccnc(Nc2ccc(CS(C)(=O)=O)cc2)n1.Cl | 69
36 | O=C(Nc1cccc(-c2cccc(-c3nc4cc(F)ccc4[nH]3)c2)c1)Nc1ccc(F)c(F)c1F | 100
37 | FC(F)(F)c1ccc2[nH]c(-c3ccc(-c4ccc(CNCc5cnn(-c6ccccc6)n5)cc4)cc3)nc2c1.O=C(O)C(F)(F)F | 76
38 | Cc1cccc(Cn2c(Cc3ccccc3)nnc2Sc2ccc([N+](=O)[O-])c(C#N)c2)c1 | 3
39 | CN1CCN(CCc2ccc3nc(-c4csc(Cc5cc(Cl)ccc5OCc5ccccc5)n4)[nH]c3c2)CC1 | 97
40 | CN1CCC(N2CCN(c3ccc4c(=O)nc(CCc5cccc(F)c5F)n(CC(=O)N(C)Cc5ccc(-c6ccc(C(F)(F)F)cc6)cc5)c4n3)CC2)CC1.O=C(O)C(O)C(O)C(=O)O | 99
41 | CCC[C@@H]([C@@H](CC1CCCCC1)C(=O)N[C@H](C(=O)Nc1nccs1)C(C)(C)SCCNC(=O)OCC)N(O)C=O | 98
42 | COc1ccc(C2=C(Nc3ccc4oc5ccccc5c4c3)c3ccccc3C2=O)cc1 | 92
43 | CN(C)CCNCc1ccc(-c2ccc3c(Nc4ccc(Cl)cc4F)ccnc3c2)o1 | 100
44 | CN1CCCN(Cc2ccc(-c3cccc(NC(=O)c4ccc(C#N)cc4)c3)cc2)CC1.O=C(O)C(F)(F)F | 26
